ALOX12 inh: Primary qHTS assay for inhibitors of human arachidonate 12S-lipoxygenase (ALOX12): Round 2; Potency, µM (highest dose often 108 µM), actives largely listed as inhibitors; AID 1671190, 2021; hit rate 1.1% among 580,000; purified 12hLO, xylenol orange hydroperoxide absorbance; Polyunsaturated fatty acid lipoxygenase ALOX12 (Homo sapiens), P18054
Target sequence (P18054 whole entry, looked up): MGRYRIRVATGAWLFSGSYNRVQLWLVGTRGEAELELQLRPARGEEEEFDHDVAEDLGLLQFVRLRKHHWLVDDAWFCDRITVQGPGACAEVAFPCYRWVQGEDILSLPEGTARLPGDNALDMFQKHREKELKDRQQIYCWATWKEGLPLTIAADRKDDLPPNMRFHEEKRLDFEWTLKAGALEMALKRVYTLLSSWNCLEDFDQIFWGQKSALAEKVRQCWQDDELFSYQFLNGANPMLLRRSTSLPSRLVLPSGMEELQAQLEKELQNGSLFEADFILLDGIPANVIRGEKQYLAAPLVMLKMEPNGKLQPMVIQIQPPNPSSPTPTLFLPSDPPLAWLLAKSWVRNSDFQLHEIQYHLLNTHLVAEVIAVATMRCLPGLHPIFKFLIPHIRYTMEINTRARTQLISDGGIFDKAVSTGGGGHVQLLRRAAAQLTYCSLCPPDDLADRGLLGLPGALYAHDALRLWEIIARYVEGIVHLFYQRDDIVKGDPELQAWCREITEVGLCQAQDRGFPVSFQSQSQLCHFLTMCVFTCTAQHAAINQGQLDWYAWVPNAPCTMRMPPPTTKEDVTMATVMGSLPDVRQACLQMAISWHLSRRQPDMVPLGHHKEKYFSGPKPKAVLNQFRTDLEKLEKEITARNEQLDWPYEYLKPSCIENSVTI
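Hydroperoxide product was detected by ferrous iron/xylenol orange as the 573 to 405 nm absorbance ratio. Arachidonic acid at 40 uM (final) was turned over for 30 min at room temperature by 150 nM human 12hLO, pH 7.0 Hepes buffer, after 15 min compound preincubation.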
PLK1 PBD inh: qHTS for Inhibitors of PLK1-PDB (polo-like kinase 1 - polo-box domain): Primary Screen; Plk1 PBD binding of FITC phosphopeptide, fluorescence polarization; Potency, µM, hits mostly inhibitors; hit rate 2.8% among 360,000; Serine/threonine-protein kinase PLK1 (Homo sapiens), P53350; further: series mostly up to about 57 µM; nearly all actives have a fitted effect of over 65% in size
BAZ2B block: qHTS Assay for Inhibitors of BAZ2B | Bromodomain adjacent to zinc finger domain protein 2B (Homo sapiens), Q9UIF8 | AlphaScreen BAZ2B-H3K14Ac peptide displacement | Potency, µM (highest dose often 114 µM), most hits filed as inhibitors | hit rate 4.4% among 360,000 | AID 504333, 2011; further: nearly all actives have a fitted effect of over 60% in size
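AlphaScreen luminescence quantifies BAZ2B engagement of H3K14Ac peptide; the protein and biotinylated peptide are both at 50 nM final, buffer PBS pH 7.4 with 0.01% Tween-20, all steps at room temperature.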
JMJD2A Tudor inh: qHTS Assay for Inhibitors of JMJD2A-Tudor Domain; AID 504339, 2011; AlphaScreen JMJD2A-Tudor / H3K4me3 peptide binding; Potency, µM (highest dose often 114 µM), hits mostly inhibitors; hit rate 4.4% among 390,000; further: nearly all actives have a fitted effect of over 50% in size
HP1b chromo inh: HTS for Inhibitors of HP1-beta Chromodomain Interactions with Methylated Histone Tails; Chromobox protein homolog 1 (Homo sapiens), P83916; AlphaScreen HP1-beta / biotin-H3K9me3 peptide binding; Potency, µM (top dose mostly 114 µM), hits mostly inhibitors; hit rate 0.56% among 390,000; further: nearly all actives have a fitted effect of over 70% in size
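Compound inhibition of the preformed complex between 50 nM HP1-beta and 50 nM biotinylated H3K9me3 peptide was read by AlphaScreen. Buffer was PBS pH 7.4 with 0.01% Tween-20. Incubations ran 30 min at room temperature, with 10 ug/mL donor/acceptor beads.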
G9a inh: qHTS Assay for Inhibitors of Histone Lysine Methyltransferase G9a; Histone-lysine N-methyltransferase EHMT2 (Homo sapiens), Q96KQ7; Potency, µM (doses to about 102 µM), hits mostly inhibitors; G9a H3K9 monomethylation, AlphaScreen, 2 h; hit rate 8.8% among 350,000; further: nearly all actives have a fitted effect of over 75% in size
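Step 1: enzyme (final 20 nM) with compound, 15 min RT. Step 2: substrate peptide 500 nM and SAM 20 uM, 2 h RT. Step 3: anti-H3K9me1 antibody and AlphaScreen beads, 10 min, then plate read.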
TbPYK inh: qHTS of Trypanosoma Brucei Inhibitors: Confirmatory Assay for Cherry-picked Compounds | shares compounds with PLK1 PBD inh | recombinant TbPYK, Kinase-Glo ATP luminescence | Potency, µM (highest dose often 76.9 µM), actives largely listed as inhibitors | hit rate 67% among 890 | AID 720569, 2013; further: nearly all actives have a fitted effect of over 70% in size
TbPYK orthogonal: qHTS of Trypanosoma Brucei Inhibitors: Orthogonal Assay for Cherry-picked Compounds; hit rate 62% among 890; recombinant TbPYK, ADP-Glo luminescence, 60 min; shares compounds with PLK1 PBD inh; Potency, µM (doses to about 76.9 µM), hits mostly inhibitors; further: nearly all actives have a fitted effect of over 75% in size
Each line names hits and unclear results; the compound was inactive in the other large screens (follow-up assays come after a bar, where shown). Rows were chosen to be rich in hits. Some 9% of all compounds tested hit in one or more screens of this group. The call rests on the fitted dose curve; in most records, active means well fitted curve in the direction sought with a large enough effect; inconclusive means small, poorly fitted or top-dose-only effect, or another doubt; inactive means no such curve, though single readings can be large; an effect the other way counts as inactive or inconclusive.

CC(=O)Nc1ccc(NC(=O)C(C)c2cccc(C(=O)c3ccccc3)c2)cc1 (stereo not drawn)	none
Clc1ccc(-c2nnc(-c3ccccc3)c(-c3ccccc3)n2)cc1	none (no result: G9a inh)
O=C1C2C3CCCC3=C3CCCC3C2C(=O)N1c1ccc(Cl)cc1 (stereo not drawn)	none
CCOc1ccccc1-n1c(=S)sc2c(=O)n(-c3ccccc3)c(=S)[nH]c21	JMJD2A Tudor inh 79µM | TbPYK inh 11µM | TbPYK orthogonal 11µM
Cc1sc2ccc3sccc3c2[n+]1C	ALOX12 inh 11µM, PLK1 PBD inh inconclusive, BAZ2B block inconclusive, JMJD2A Tudor inh 20µM, G9a inh 3.5µM | TbPYK inh 4.5µM | TbPYK orthogonal 5µM
COc1ccc(N=C(NN)c2ccc3ccccc3n2)cc1	ALOX12 inh inconclusive, PLK1 PBD inh 12µM, BAZ2B block inconclusive, G9a inh 8.9µM | TbPYK inh 13µM | TbPYK orthogonal inconclusive
Cc1cccc(CSc2nc3c(cnn3CCO)c(=O)[nH]2)c1	none (no result: PLK1 PBD inh, BAZ2B block, JMJD2A Tudor inh, HP1b chromo inh, G9a inh)
COC(=O)/C(=N/Nc1ccccc1C)Sc1nnc(C(O)c2ccccc2)n1-c1ccccc1 (stereo not drawn)	ALOX12 inh inconclusive, G9a inh 16µM | TbPYK inh 35µM | TbPYK orthogonal 35µM
Cc1cc(C(F)(F)F)nc(SCC(=O)c2cccc([N+](=O)[O-])c2)n1	none
CC(C)(NC(=O)c1ccccc1)c1nc2ccccc2s1	ALOX12 inh inconclusive, PLK1 PBD inh 12µM, JMJD2A Tudor inh 79µM, HP1b chromo inh inconclusive | TbPYK inh 8.9µM | TbPYK orthogonal 10µM
Cc1cc(C)cc(N2C(=O)C=CC2=O)c1	ALOX12 inh inconclusive, PLK1 PBD inh 3µM, JMJD2A Tudor inh 20µM, HP1b chromo inh 13µM (no result: BAZ2B block, G9a inh) | TbPYK inh 10µM | TbPYK orthogonal 14µM
S=C(c1ccc(Br)cc1)N1CCN(Cc2ccccc2)CC1	PLK1 PBD inh 6.7µM, BAZ2B block inconclusive, JMJD2A Tudor inh inconclusive (no result: G9a inh) | TbPYK inh 1.3µM | TbPYK orthogonal 8.9µM
Cc1ccc(NC(=O)c2cc(N3C(=O)C=CC3=O)ccc2N2CCOCC2)cc1	ALOX12 inh 10µM, PLK1 PBD inh 3µM, BAZ2B block inconclusive, JMJD2A Tudor inh 11µM, HP1b chromo inh inconclusive, G9a inh 1µM | TbPYK inh 10µM | TbPYK orthogonal 11µM
COc1ccc(C2=NOC(CNC(=O)c3ccccc3Br)C2)c(OC)c1 (stereo not drawn)	none
Cc1ccc(S(=O)(=O)Nc2nc3n(n2)C(c2ccc(F)cc2)C=C(c2ccccc2)N3)cc1 (stereo not drawn)	G9a inh inconclusive (no result: PLK1 PBD inh)
COCC(=O)N(Cc1cc2cc(OC)ccc2[nH]c1=O)c1ccccc1OC	none
Cc1ccc(S(=O)(=O)/N=C2/C=C(C3C(=O)CC(C)(C)CC3=O)C(=O)c3ccccc32)cc1	ALOX12 inh 45µM, PLK1 PBD inh 7.5µM, BAZ2B block inconclusive, JMJD2A Tudor inh inconclusive, G9a inh 8.9µM | TbPYK inh inactive | TbPYK orthogonal inactive
COc1ccc(CN2CCC(=O)NC2=O)cc1	none
Cc1ccc(C2CC(=O)N3CN(c4ccc(Br)cc4)CSC3=C2C#N)o1 (stereo not drawn)	ALOX12 inh inconclusive, BAZ2B block 56µM, JMJD2A Tudor inh 22µM, G9a inh inconclusive | TbPYK inh 32µM | TbPYK orthogonal 16µM
CCOC(=O)c1c(C=O)c(C)n(Cc2ccccc2Cl)c1C	BAZ2B block inconclusive, JMJD2A Tudor inh inconclusive
CCN(CC)c1ccc(NC(=O)Cn2cc3c(n2)CCC(C)C3)c(C)c1 (stereo not drawn)	BAZ2B block inconclusive, JMJD2A Tudor inh inconclusive, HP1b chromo inh inconclusive, G9a inh 4.5µM | TbPYK inh 22µM | TbPYK orthogonal inconclusive
CCn1c(CNC(=O)c2ccc(OC)cc2)nnc1SCC(=O)Nc1ccc(F)cc1	none (no result: PLK1 PBD inh)
CN1[C@@H](CCC(=O)N2CC[C@@H](O)C2)CNC(=O)[C@@H]2[C@H]1CCN2C1CCOCC1	none (no result: PLK1 PBD inh, BAZ2B block, JMJD2A Tudor inh, HP1b chromo inh, G9a inh)
Cc1sc2c3ccsc3ccc2[n+]1C	ALOX12 inh 16µM, PLK1 PBD inh 11µM, BAZ2B block 100µM, JMJD2A Tudor inh 25µM, G9a inh inconclusive | TbPYK inh 20µM | TbPYK orthogonal 5µM
O=S(=O)(O)c1cc(O)c(N=Nc2ccc(O)cc2O)c2ccccc12	ALOX12 inh 8.9µM, PLK1 PBD inh inconclusive, JMJD2A Tudor inh 3.5µM, HP1b chromo inh inconclusive (no result: BAZ2B block, G9a inh) | TbPYK inh 11µM | TbPYK orthogonal inconclusive
COc1cccc(CNc2ccc3nc(-c4ccc(N)cc4)c(OC)n3n2)c1	none (no result: PLK1 PBD inh, BAZ2B block, JMJD2A Tudor inh, HP1b chromo inh)
CCOC(=O)C1=C(C)c2ccccc2N(C(=O)OC)C1(C)C(=O)OCC (stereo not drawn)	ALOX12 inh inconclusive, PLK1 PBD inh inconclusive (no result: BAZ2B block) | TbPYK inh 32µM | TbPYK orthogonal 40µM
CCOC(=O)c1cnc2ccc(OCC)cc2c1NCc1cccnc1	none | TbPYK inh inactive | TbPYK orthogonal inactive
CN1c2ccccc2N(C)C1(C)c1ccccc1	ALOX12 inh inconclusive, PLK1 PBD inh 4.2µM, JMJD2A Tudor inh 8.9µM, HP1b chromo inh inconclusive, G9a inh inconclusive | TbPYK inh 3.2µM | TbPYK orthogonal 5µM
O=C(NNC(=O)c1ccccc1Br)c1ccccc1Cl	none
O=C(c1cnc2nc3ccccc3n2c1)c1cc(F)ccc1O	none (no result: G9a inh)
COc1cc(/C=N/N2CCN(Cc3ccc(C)cc3)CC2)cc(OC)c1O	ALOX12 inh inconclusive, BAZ2B block 56µM, JMJD2A Tudor inh 40µM, HP1b chromo inh inconclusive (no result: G9a inh) | TbPYK inh 22µM | TbPYK orthogonal 28µM
O=C1C(=Cc2cccc(O)c2O)SC(=S)N1CCCN1CCOCC1	ALOX12 inh 6.3µM, PLK1 PBD inh 5.3µM (no result: BAZ2B block, JMJD2A Tudor inh, HP1b chromo inh, G9a inh) | TbPYK inh 4.5µM | TbPYK orthogonal 2.2µM
COc1cc(-c2cc(=O)c3c(O)c(OC)c(OC)cc3o2)cc(OC)c1O	none
